Values joined by “and” are separate entries in the source; they are usually repeats but may differ in a detail not shown here. Equal entries are not always repeated. Values without a mark were called inactive. Results filed as inconclusive are left out. Some structures have more than one record in an assay (separate samples or runs), and their calls can disagree. Active and inactive are the calls of the source. Unless noted, calls come from the whole dose curve; as a rule, active = well fitted curve in the direction sought with a large enough effect; inconclusive = small, poorly fitted or top-dose-only effect, or another doubt; inactive = no such curve, though single readings can be large; an effect the other way counts as inactive or inconclusive.

One assay relates to C33A. Briefly: Primary qHTS to identify gynecologic anti-cancer compounds using libraries of approved drugs and bioactive compounds (AID 1345084). Note: nearly all actives have a fitted effect of over 55% in size. Note: potency is the fitted concentration of half-maximal effect. Particulars: Gynecologic cancer cell panel viability, ATPlite luminescence, 48 h; series mostly up to 57.5 µM. In short, it runs like this:
(§1)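 In this quantitative HTS, cell killing is estimated from loss of ATP-dependent luciferase light. Cells see five compound concentrations over a 48 h exposure.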
(In general: qHTS replaces the single test concentration by a dilution series.)

The next assay deals with CASKI. The assay is described as above. Particulars: Gynecologic cancer cell panel viability, ATPlite luminescence, 48 h; series mostly up to 57.5 µM. The method in brief:
as §1
On the technique in general: Cellular ATP, detected with luciferase, serves as a proxy for viable cell number.

The test system of a further assay is Es-2. The description is as above. Particulars: Gynecologic cancer cell panel viability, ATPlite luminescence, 48 h; series mostly up to 57.5 µM. In short, it runs like this: as §1
The next assay relates to JEG-3. The description is as above. Particulars: Gynecologic cancer cell panel viability, ATPlite luminescence, 48 h; series mostly up to 57.5 µM. The method in brief:
as §1

The test system of a further assay is OV90. The description is as above. To be noted: Gynecologic cancer cell panel viability, ATPlite luminescence, 48 h; series mostly up to 57.5 µM. The method in brief:
as §1

The test system of the next assay is PA-1. Described as above. Particulars: Gynecologic cancer cell panel viability, ATPlite luminescence, 48 h; series mostly up to 57.5 µM. The method in brief:
as §1

In another assay the test system is Tov-21-G. Described as above. Particulars: Gynecologic cancer cell panel viability, ATPlite luminescence, 48 h; series mostly up to 57.5 µM. The method in brief: as §1
Another assay concerns Tov112D. The description is as above. Particulars: Gynecologic cancer cell panel viability, ATPlite luminescence, 48 h; series mostly up to 57.5 µM. In short, it runs like this: as §1
Assay [1] is described as follows: Drug repurposing screens with cells derived from glioblastoma tumor samples (AID 1345199). For activity, negative = cell killing: % is set by controls: 0 for no effect and ±100 for the full control effect. Note: nearly all actives have a fitted effect of over 40% in size. Note: potency is the fitted concentration of half-maximal effect. Particulars: GBM patient neurospheres viability, ATP luminescence, 48 h. In short, it runs like this: (§2)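 Primary testing used CD133+ neurospheres from four GBM patients, seven concentrations, 48 h exposure and ATP-based viability; confirmation added three slower-growing patient lines.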

Assay [2] concerns the target Nuclear receptor subfamily 1 group I member 2 (Rattus norvegicus) (UniProt Q9R1A7). Put plainly: qHTS assay for small molecule activators of the rat pregnane X receptor (rPXR) signaling pathway (AID 651751; call rule not given here; note: 0% is about no effect). To be noted: rPXR reporter cells, luciferase (One-Glo), 24 h.
Assay [3] can be described thus: qHTS assay for small molecule activators of the human pregnane X receptor (PXR) signaling pathway (AID 720659; call rule not given here; note: 0% is about no effect).
The test system of the next assay is HeLa. Briefly: Primary qHTS to identify gynecologic anti-cancer compounds using libraries of approved drugs and bioactive compounds (AID 1345084). Note: nearly all actives have a fitted effect of over 55% in size. Note: potency is the fitted concentration of half-maximal effect. To be noted: Gynecologic cancer cell panel viability, ATPlite luminescence, 48 h; series mostly up to 57.5 µM. The method in brief: as §1
Another assay concerns Hek293T. Described as above. To be noted: Gynecologic cancer cell panel viability, ATPlite luminescence, 48 h, control line for the selectivity index; series mostly up to 57.5 µM. In short, it runs like this:
as §1

The next assay has as its system astro. Briefly: Drug repurposing screens with cells derived from glioblastoma tumor samples (AID 1345199). For activity, negative = cell killing: % is set by controls: 0 for no effect and ±100 for the full control effect. Note: nearly all actives have a fitted effect of over 40% in size. Note: potency is the fitted concentration of half-maximal effect. To be noted: viability, ATP luminescence, 48 h; series mostly up to 45.9 µM. In short, it runs like this: as §2
The test system of a further assay is SKOV3. Put plainly: Primary qHTS to identify gynecologic anti-cancer compounds using libraries of approved drugs and bioactive compounds (AID 1345084). Note: nearly all actives have a fitted effect of over 55% in size. Note: potency is the fitted concentration of half-maximal effect. To be noted: Gynecologic cancer cell panel viability, ATPlite luminescence, 48 h; series mostly up to 57.5 µM. In short, it runs like this:
as §1

Assay [4] in a line: qHTS assay to identify inhibitors of the type 1 interferon - major histocompatibility complex class I in skeletal muscle: Counter screen cell viability and HiBit confirmation (AID 1347412). For activity change, negative = inhibition: % is set by controls: 0 for no effect and ±100 for the full control effect. Note: nearly all actives have a fitted effect of over 60% in size. Note: potency is the fitted concentration of half-maximal effect. To be noted: iHSKM muscle cells + IFN-b, HiBiT or CellTiter-Glo, 24 h. The method in brief: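 Duplicate plates, pinned identically: one read for HiBiT-tagged endogenous HLA-B luminescence, the other for ATP-content viability via CellTiter Glo. Cells were genome-engineered human myoblasts given 4 ng/ml IFN-b; compounds 12-pt, 1:3 from 46 uM final; 24 hr exposure.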

Where [5] appears, read: at 45.9 µM (top of the series), tumour line B.
The mark [6] stands for this setting: at 45.9 µM (top of the series), tumour line D.
[7] abbreviates: at 46.1 µM (top of the series), tumour line C.
Setting [8] is: at 46 µM (top of the series), tumour line A.

Nuclear receptor subfamily 1 group I member 2 (Rattus norvegicus), sequence (Q9R1A7 whole entry, looked up): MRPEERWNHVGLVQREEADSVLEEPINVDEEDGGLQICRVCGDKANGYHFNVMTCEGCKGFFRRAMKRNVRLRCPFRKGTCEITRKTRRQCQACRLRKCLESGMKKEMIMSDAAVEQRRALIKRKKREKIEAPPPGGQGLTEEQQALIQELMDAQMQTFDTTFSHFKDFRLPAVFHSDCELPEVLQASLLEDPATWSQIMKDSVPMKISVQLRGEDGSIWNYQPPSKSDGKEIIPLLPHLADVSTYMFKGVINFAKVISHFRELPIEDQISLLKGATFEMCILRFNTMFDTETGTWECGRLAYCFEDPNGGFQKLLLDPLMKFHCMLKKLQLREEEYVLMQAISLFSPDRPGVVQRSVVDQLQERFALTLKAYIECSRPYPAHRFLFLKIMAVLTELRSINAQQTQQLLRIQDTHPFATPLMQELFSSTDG

As for `Nc1nc2ccc([N+](=O)[O-])cc2s1`, the Potency result with C33A, in the assay on CASKI, in the assay on Es-2, in the assay with JEG-3, in the assay on OV90 and with PA-1 was “inactive” in each case. Moreover, the Potency entry in the assay on Tov-21-G and in the assay with Tov112D was “inactive” throughout. For the same compound, the activity, negative = cell killing is -13.3% in [1] (at 91.6 µM (top of the series), tumour line B) and -20.5% in assay [1] (at 99.2 µM (top of the series), tumour line C). For the same compound, the Potency in assay [1] (tumour line A) was 39.8 µM (active). In assay [2], the max response is -3.29%. Further, in [3], the call was inactive.
`O=C(O)c1cc(O)c(O)c(O)c1`: the Potency entry in the assay on C33A, in the assay with CASKI, in the assay on Es-2, with HeLa, in the assay on Hek293T and in the assay on JEG-3 was “inactive” throughout. Besides, the Potency result in the assay with OV90, with PA-1, in the assay on Tov-21-G, in the assay on Tov112D and with astro was “inactive” throughout. Also, the activity, negative = cell killing in assay [1] (setting [5]) was -10.4%; in assay [1] (setting [6]), -20.6%; in assay [1] (setting [7]), 20.7%. Moreover, the max response in assay [2] is -9.5%. In addition, in assay [3], the outcome was inactive.
Take `CCCCN(CC)c1nc(C)nc2c1c(C)cn2-c1c(C)cc(C)cc1C`: the Potency entry in the assay on C33A, in the assay with CASKI, with Es-2, in the assay with HeLa, in the assay on Hek293T and in the assay with JEG-3 was “inactive” throughout. Further, the Potency result in the assay on OV90, in the assay on PA-1, in the assay with Tov-21-G and in the assay on Tov112D was “inactive” in each case.
Regarding `COc1cccc2c1C(=O)c1c(O)c3c(c(O)c1C2=O)C[C@@](O)(C(=O)CO)C[C@@H]3O[C@H]1C[C@H](N)[C@H](O[C@@H]2CCCCO2)[C@H](C)O1`, the Potency in the assay with C33A is 10 µM (active); in the assay with CASKI it was 12.6 µM (active); in the assay with Es-2, 7.08 µM (active); in the assay with Hek293T it was 10 µM (active); in the assay with PA-1, 2.51 µM (active); with SKOV3 it was 12.6 µM (active). For the same compound, the Potency was 1.58 µM (active) in the assay with Tov112D and 12.6 µM (active) with astro. Also, the Potency entry in the assay on HeLa was “inactive”.
Take `Nc1ccc(O)c([N+](=O)[O-])c1`: the Potency result with C33A, with CASKI, with Es-2, with HeLa, with Hek293T and in the assay on JEG-3 was “inactive” each time. Also, the Potency result in the assay on PA-1, in the assay with SKOV3, with Tov-21-G and in the assay on Tov112D was “inactive” in each case. Also, the max response in assay [2] is -2.38% and -0.765%. Besides, the outcome in assay [3] was inactive.
With `O=C(Nc1ccc2[nH]ncc2c1)C1CCC1`, the Potency entry in the assay on C33A, with CASKI, in the assay on Es-2, in the assay on HeLa, in the assay on Hek293T and with JEG-3 was “inactive” in each case. The Potency result with OV90, in the assay on PA-1, in the assay on SKOV3, with Tov-21-G and in the assay on Tov112D was “inactive” throughout.
Take `CCCCC[C@H](O)/C=C/[C@@H]1[C@@H](C/C=C\CCCC(=O)O)[C@@H](O)C[C@H]1O`: the activity, negative = cell killing was -5.83% in assay [1] (at 20 µM (top of the series), tumour line C); 0.321% in assay [1] (at 21.2 µM (top of the series), tumour line B); -15.4% in assay [1] (at 21.2 µM (top of the series), tumour line D); 1.47% in [1] (setting [5]); -6.45% in assay [1] (setting [6]); -9.88% in assay [1] (setting [8]). In assay [1] (setting [7]), the activity, negative = cell killing was -1.95%. For the same compound, the Potency entry in the assay with astro is “inactive”.
Turning to `C=C(Nc1ccc(OCC)cc1)Nc1ccc(OCC)cc1`, the values for the activity, negative = cell killing in [1] (setting [6]) and in assay [1] (setting [7]) were -18.8% and -12.9%, respectively.
Turning to `OCC1O[C@H]([S-])[C@H](O)[C@@H](O)[C@@H]1O.[Au+]` (stereo not given in full), the activity change, negative = inhibition in assay [4] (Viability, at 45.9 µM (top of the series)) was -5.66%.
`Oc1ccccc1O`: the max response in assay [2] is 2.32%. Also, in assay [3], the result was inactive.
For `CC1(C)C[C@@H]1C(=O)N/C(=C\CCCCSC[C@H](N)C(=O)O)C(=O)O`, the activity, negative = cell killing is -13% and -12.1% in assay [1] (setting [5]); 1.02% and -4.66% in assay [1] (setting [6]); -10.2% and -10.8% in assay [1] (setting [8]); -10.6% and -17.9% in assay [1] (setting [7]). The Potency entry in the assay on astro is “inactive”.
With `CO/N=C(\C(=O)N[C@@H]1C(=O)N2C(C(=O)O)=C(COC(C)=O)CS[C@H]12)c1csc(N)n1` (stereo in doubt), the activity, negative = cell killing in [1] (setting [5]) is -12.2%; in assay [1] (setting [6]) it was 9.74%; in assay [1] (setting [8]) it was -20.5%; in assay [1] (setting [7]) it was -2.27%. The Potency result in the assay with astro is “inactive”.
As to `O=[N+]([O-])c1ccc2c(c1)S(=O)(=O)C=C2`, in assay [4] (HiBiT), the Potency is 1.76 µM (active).

For the origin of these results see PubChem BioAssay (NCATS).
